Reference: the supplement of paper PMC10849652
The full data set covers some 7,900 targets. This sample favours those with a hit. About 0.6% of all pairs of compound and target were hits.

Compound: c1cn2cc(-c3ccc4cn[nH]c4c3)nc(Nc3ccc(N4CCOCC4)cc3)c2n1 [entospletinib]
Experiment: log2 fold change, soluble protein after heating vs DMSO (PISA); higher = thermal stabilisation; K562 cells, 10 uM, 30 min; active = over 0.2 and 3.5 SD of the protein, either way, in both replicates (recomputed)
In short: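 For each measurement, 10 μM compound was applied for 30 min to K562 cells at 2×10^6 cells/mL. Aliquots were heated for 3 min across 48°C-58°C, pooled, and extracted in PBS with 0.5% NP-40 at 4°C; the supernatant after 21,000xg for 90 min was soluble protein. This was quantified by TMTpro 16plex LC-MS/MS with channel sums equalised, and thermal stability was reported relative to control samples from duplicates, on a log2 fold-change scale.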

Sequence of UniProt Q15057 (Q15057 whole entry, looked up): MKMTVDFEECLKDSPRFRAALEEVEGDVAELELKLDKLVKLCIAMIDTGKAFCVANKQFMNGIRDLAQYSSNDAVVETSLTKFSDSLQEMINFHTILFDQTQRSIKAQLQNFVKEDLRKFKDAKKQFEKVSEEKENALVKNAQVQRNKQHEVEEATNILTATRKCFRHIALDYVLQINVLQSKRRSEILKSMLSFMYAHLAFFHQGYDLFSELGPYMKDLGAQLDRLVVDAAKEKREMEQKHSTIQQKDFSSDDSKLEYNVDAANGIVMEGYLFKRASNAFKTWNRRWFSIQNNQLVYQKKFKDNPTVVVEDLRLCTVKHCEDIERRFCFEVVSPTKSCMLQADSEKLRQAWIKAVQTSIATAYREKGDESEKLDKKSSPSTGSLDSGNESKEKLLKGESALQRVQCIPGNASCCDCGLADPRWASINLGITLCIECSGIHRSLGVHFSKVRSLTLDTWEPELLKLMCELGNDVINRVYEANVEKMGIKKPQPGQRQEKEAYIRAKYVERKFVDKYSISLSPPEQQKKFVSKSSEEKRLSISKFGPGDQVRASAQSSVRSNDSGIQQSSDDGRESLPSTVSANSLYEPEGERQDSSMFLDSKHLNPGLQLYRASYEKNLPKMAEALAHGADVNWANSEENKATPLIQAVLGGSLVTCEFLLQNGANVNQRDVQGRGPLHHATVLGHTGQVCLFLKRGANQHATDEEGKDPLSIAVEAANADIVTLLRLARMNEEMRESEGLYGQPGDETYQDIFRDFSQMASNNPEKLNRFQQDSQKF
Sequence of UniProt Q9UBL3 (Q9UBL3 whole entry, looked up): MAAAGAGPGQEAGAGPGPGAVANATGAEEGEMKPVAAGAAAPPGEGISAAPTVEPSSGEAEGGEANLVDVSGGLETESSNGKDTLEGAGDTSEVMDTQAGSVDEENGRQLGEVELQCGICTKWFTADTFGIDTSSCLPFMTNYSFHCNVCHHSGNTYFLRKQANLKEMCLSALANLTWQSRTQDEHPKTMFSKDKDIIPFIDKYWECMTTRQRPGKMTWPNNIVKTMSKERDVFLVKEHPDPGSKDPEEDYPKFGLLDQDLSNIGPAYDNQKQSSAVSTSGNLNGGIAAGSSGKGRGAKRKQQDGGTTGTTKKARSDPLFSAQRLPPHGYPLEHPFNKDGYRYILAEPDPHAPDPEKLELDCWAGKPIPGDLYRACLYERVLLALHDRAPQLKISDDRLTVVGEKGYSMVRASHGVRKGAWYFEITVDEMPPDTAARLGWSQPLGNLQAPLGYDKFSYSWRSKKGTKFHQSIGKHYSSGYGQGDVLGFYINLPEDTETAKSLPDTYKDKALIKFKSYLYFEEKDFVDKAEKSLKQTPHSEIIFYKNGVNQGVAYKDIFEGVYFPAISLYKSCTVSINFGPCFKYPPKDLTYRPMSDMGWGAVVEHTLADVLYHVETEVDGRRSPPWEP
Sequence of UniProt O00116 (O00116 whole entry, looked up): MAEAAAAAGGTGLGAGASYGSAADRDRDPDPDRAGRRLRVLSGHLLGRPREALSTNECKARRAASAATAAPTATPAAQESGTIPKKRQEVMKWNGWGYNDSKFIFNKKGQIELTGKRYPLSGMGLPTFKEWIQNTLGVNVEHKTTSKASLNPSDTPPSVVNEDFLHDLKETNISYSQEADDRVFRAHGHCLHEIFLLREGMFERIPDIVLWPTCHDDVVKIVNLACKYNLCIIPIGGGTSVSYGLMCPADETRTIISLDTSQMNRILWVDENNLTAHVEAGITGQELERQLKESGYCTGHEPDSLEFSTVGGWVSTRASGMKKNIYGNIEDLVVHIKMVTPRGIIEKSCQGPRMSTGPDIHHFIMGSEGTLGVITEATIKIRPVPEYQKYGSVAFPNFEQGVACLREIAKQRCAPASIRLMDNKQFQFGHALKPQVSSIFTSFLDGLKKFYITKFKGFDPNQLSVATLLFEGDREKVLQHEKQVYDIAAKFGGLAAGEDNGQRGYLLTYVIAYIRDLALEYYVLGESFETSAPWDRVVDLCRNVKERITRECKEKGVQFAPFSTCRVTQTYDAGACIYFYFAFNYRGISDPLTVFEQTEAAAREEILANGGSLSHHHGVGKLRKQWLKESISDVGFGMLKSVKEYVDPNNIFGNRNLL
Sequence of UniProt Q92560 (Q92560 whole entry, looked up): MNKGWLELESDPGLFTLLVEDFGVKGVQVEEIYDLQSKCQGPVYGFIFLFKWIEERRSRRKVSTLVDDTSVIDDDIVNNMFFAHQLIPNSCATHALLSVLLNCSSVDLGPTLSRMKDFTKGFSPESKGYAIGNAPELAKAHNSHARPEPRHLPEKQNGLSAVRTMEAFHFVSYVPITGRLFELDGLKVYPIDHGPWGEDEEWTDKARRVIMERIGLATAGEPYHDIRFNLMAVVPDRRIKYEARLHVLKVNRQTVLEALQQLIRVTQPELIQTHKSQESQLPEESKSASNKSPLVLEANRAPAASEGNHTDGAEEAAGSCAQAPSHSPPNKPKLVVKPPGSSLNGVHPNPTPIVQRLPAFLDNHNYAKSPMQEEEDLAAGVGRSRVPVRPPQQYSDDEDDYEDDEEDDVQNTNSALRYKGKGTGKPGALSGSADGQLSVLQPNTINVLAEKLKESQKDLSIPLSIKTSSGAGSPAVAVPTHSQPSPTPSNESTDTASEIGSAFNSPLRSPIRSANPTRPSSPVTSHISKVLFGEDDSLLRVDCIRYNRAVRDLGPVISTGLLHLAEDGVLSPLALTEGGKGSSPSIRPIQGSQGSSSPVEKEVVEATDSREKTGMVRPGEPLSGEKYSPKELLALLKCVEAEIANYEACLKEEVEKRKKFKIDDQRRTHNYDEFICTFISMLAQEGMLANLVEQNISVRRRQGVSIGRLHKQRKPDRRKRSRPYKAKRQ
Sequence of UniProt Q96F25 (Q96F25 whole entry, looked up): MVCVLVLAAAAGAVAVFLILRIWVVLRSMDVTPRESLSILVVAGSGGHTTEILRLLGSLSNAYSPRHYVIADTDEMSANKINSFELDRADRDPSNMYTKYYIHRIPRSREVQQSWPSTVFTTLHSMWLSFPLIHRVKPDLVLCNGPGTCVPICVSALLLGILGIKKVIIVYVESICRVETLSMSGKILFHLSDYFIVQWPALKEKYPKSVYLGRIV
Sequence of UniProt Q562R1 (Q562R1 whole entry, looked up): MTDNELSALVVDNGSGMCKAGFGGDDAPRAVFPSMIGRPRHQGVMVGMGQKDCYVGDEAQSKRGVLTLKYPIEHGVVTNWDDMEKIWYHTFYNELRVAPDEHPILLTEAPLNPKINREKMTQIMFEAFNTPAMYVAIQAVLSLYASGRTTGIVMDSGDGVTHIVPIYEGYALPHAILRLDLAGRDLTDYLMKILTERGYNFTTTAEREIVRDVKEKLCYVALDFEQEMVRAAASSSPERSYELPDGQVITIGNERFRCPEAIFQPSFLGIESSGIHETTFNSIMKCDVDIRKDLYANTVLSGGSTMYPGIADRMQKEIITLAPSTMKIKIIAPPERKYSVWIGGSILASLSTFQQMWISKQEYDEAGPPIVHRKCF
Sequence of UniProt P98171 (P98171 whole entry, looked up): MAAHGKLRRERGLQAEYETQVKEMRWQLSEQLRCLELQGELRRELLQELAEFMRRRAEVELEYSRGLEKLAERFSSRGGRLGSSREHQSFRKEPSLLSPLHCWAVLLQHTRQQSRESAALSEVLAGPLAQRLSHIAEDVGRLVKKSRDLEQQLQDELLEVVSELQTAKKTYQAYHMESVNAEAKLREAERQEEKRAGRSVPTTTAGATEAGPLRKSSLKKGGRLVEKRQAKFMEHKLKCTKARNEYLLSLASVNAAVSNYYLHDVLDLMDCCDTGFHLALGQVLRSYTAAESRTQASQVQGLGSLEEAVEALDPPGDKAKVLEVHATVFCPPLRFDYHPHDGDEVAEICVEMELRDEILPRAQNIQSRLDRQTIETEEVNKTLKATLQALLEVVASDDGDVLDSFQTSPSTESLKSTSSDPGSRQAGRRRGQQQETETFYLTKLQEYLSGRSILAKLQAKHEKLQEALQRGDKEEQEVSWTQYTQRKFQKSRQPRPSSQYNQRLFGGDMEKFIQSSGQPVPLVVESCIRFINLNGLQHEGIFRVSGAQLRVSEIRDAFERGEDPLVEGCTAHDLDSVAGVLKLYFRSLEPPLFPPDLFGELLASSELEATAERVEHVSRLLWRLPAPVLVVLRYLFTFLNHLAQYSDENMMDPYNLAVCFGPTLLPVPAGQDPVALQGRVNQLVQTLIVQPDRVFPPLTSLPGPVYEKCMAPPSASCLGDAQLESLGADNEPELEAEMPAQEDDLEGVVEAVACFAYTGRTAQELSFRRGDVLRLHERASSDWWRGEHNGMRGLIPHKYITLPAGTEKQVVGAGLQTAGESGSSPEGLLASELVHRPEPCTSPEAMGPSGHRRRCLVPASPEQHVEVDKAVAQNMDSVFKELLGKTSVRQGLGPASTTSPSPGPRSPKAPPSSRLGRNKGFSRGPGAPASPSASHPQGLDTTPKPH
Sequence of UniProt P42025 (P42025 whole entry, looked up): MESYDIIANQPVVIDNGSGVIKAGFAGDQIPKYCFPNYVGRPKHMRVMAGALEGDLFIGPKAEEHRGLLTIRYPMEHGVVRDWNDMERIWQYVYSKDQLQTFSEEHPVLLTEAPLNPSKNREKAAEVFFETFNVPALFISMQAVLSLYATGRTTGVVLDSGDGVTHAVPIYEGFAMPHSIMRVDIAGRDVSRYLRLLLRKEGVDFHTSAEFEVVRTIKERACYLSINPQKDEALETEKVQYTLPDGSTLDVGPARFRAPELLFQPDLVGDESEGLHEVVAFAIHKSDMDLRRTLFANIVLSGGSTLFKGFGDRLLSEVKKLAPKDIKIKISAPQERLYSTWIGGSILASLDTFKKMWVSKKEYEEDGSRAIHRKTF
Sequence of UniProt P53680 (P53680 whole entry, looked up): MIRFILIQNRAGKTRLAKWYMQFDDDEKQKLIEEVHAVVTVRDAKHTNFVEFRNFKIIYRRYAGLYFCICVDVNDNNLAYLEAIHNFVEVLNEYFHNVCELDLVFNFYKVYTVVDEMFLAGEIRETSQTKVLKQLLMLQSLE

log2 fold change, inactive:
BAP1 (UniProt Q92560) -0.062
AP2S1 (UniProt P53680) 0.028
ACTR1B (UniProt P42025) 0.01
ADK (UniProt P55263) 0.082
ATR (UniProt Q13535) -0.021
BRD3 (UniProt Q15059) 0.033
ACAP2 (UniProt Q15057) -0.073
ACP1 (UniProt P24666) 0.102
ADAMTS5 (UniProt Q9UNA0) -0.145
ARHGAP4 isoform 2 (UniProt P98171) 0.003
AGPS (UniProt O00116) 0.008
AP2B1 isoform 2 (UniProt P63010) 0.032
ALDH9A1 isoform 3 (UniProt P49189) -0.017
ALG14 (UniProt Q96F25) -0.063
ACOX3 (UniProt O15254) 0.056
BTBD6 (UniProt Q96KE9) 0.056
ALDH2 isoform 2 (UniProt P05091) 0.118
ACACB (UniProt O00763) -0.077
ASH2L (UniProt Q9UBL3) -0.02
ACTBL2 (UniProt Q562R1) 0.103
BRD8 (UniProt Q9H0E9) 0.031
AARSD1 isoform 3 (UniProt Q9BTE6) -0.066
AKT2 (UniProt P31751) 0.005
